Records with an inconclusive call do not appear. Calls of active or inactive are those of the source. Calls come from the whole dose curve; as a rule, active = well fitted activation curve with a large enough effect in the repeat runs; inconclusive = weak or mixed curves; inactive = flat fitted curve, though single readings scatter.
Test: A CellTox Green Cytotoxicity Assay to monitor cytotoxicity in HEK293 cells - 24 hour (AID 1224875); note: nearly all actives have a fitted effect of over 45% in size
Conditions: CellTox Green fluorescence; series mostly up to 76.8 µM; activity change: at the top concentration
How it was run: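 Cells (HEK293, 600/well) and dye reagent are dispensed together. After 5 h at 37 C, 23 nL compound is pinned in. Plates stay at 37 C for 40 h with fluorescence read at 0h, 8h, 16h, 24h, 32h and 40h.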
% is set by controls: 0 for no effect and ±100 for the full control effect.

SMILES | activity change
CC(=O)OC(C)=O | -19.4% (inactive)
C=CCSSCCC | 0.407% (inactive)
COc1ccc(CCO)cc1 | -12% (inactive)
